The values that follow come from the supplement of paper PMC7366291.

The structures appear in SMILES notation. Where a name gives a salt, the structure may show the parent alone. ± gives the standard deviation of the averaged measurements.

This test deals with Danio rerio Tg(wt1b:EGFP) embryo, pronephros. Briefly: glomerular width (mean of left and right), fold change vs DMSO control; higher = wider glomerulus. The note with it: 25 µM; exposure: 24-48 hpf. In short, it runs like this: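 Each feature value is a fold change relative to the mean of same-day DMSO-treated embryos. Embryos of the Tg(wt1b:EGFP) zebrafish line, dechorionated, received 25 μM compound in 0.5% DMSO from 24 to 48 hpf at 28.5°C, in HEPES-buffered E3 with 0.003% PTU. Distances and angles were computed by a Fiji macro from 16 manually set reference points on maximum projections of dorsal pronephros images, and values beyond 2 SD of the feature mean were removed.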
For the molecule `Cc1cccc(C)c1NC(=O)CN1CCN(CCCC(c2ccc(F)cc2)c2ccc(F)cc2)CC1` [Lidoflazine], the glomerular width was 0.667 ± 0.014.

The molecule `CC1(C)S[C@@H]2[C@H](NC(=O)[C@H](NC(=O)N3CCNC3=O)c3ccccc3)C(=O)N2[C@H]1C(=O)O` [Azlocillin sodium salt] showed a glomerular width of 1.01 ± 0.023.

`CCOC(=O)[C@H](CCc1ccccc1)N[C@@H](C)C(=O)N1Cc2ccccc2C[C@H]1C(=O)O` [Quinapril hydrochloride] had a glomerular width of 0.987 ± 0.012.

The molecule `CCCCC(CC)CN1CN(CC(CC)CCCC)CC(C)(N)C1` (configuration not stated) [Hexetidine] gave a glomerular width of 0.9542 ± 0.0081.

In the case of `CC(C)N1CCN(c2ccc(OCC3COC(Cn4cncn4)(c4ccc(Cl)cc4Cl)O3)cc2)CC1` (configuration not stated) [Terconazole], the glomerular width is 1.0642 ± 0.00066.

Regarding `CN(C/C=C/c1ccccc1)Cc1cccc2ccccc12` [Naftifine hydrochloride], the glomerular width is 0.96 ± 0.044.

`c1ccc(CC2=NCCN2)cc1` [Tolazoline hydrochloride] displayed a glomerular width of 1.03 ± 0.053.
